Test results as given in PubChem BioAssay (NCI).
This is part of a sample that, as a whole, favours compounds with a hit. Of some 83,000 tested, about 20% had one in any assay.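 48-hour exposure, single concentration, 96-well plates; percent growth endpoint where 0 means no net growth. Active: below 10.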 Values without a mark were called inactive. Activity calls are given as the source filed them.

The compounds below were run on MDA-MB-468 breast (assay: NCI-60 one-dose screen, 48 h (100 = growth as untreated, 0 = no growth, -100 = all killed)). Conditions: 10 µM unless noted.

| SMILES | growth |
| --- | --- |
| CN1C(=O)C2(Nc3cc(Cl)ccc3S2)c2cc(Cl)ccc21 (stereo not given) | 106% |
| CCOC(=O)c1cc(CC)sc1NC(=O)CC(C)=O | 57.2% |
| COc1cc2c(Nc3ccc(NC(=O)Nc4ccc(Cl)c(C(F)(F)F)c4)c(Cl)c3)ncnc2cc1OCCCN1CCN(C)CC1 | -70.1% (active) |
| Cc1cc(N2CCCCC2)nc(NCc2cc(Nc3ccnc4cc(Cl)ccc34)ccc2F)n1 | -60.3% (active) |
| CCOC(=O)c1nn(C2CCCCO2)c2ccc(NC(=O)CN3CCOCC3)cc12 (stereo not given) | 107% |
| Cc1ccc(N=C=C(c2ccccc2)c2ccccc2)cc1 | 69.1% |
| COC1OC(CO)C(OC)C(O)C1O (stereo not given) | 87.1% |
| CCOC(=O)c1cc(C(=O)c2cc(OC)cc(OC)c2)n2ncc3ccccc3c12 | 8.22% (active) |
| c1ccc2cc(-c3n(Cc4ccc5ccccc5n4)c4ccccc4[n+]3Cc3ccc4ccccc4n3)ccc2c1 | -36% (active) |
| Cc1ccc(NC(=O)Cn2nncc2CN2C(=O)CSC2=O)cc1C | 95.5% |
| O=C(Cc1ccccc1)c1ccc(Cl)cc1 | 124% |
| COc1cc(N)ccc1Nc1c2ccccc2nc2ccccc12 | 92.4% |
| CC(=O)c1ccc(NCn2nc(-c3ccc(Cl)cc3)oc2=S)cc1 | 100% |
| CO[C@H](C(=O)[C@@H](O)[C@@H](C)O)[C@@H]1Cc2cc3cc(O[C@H]4C[C@@H](O[C@H]5C[C@@H](O)[C@H](O)C(C)O5)[C@H](O)C(C)(O)O4)cc(O)c3c(O)c2C(=O)[C@H]1O[C@H]1C[C@@H](O[C@H]2C[C@@H](O[C@H]3C[C@@H](OC)[C@H](O)C(C)O3)[C@@H](O)C(C)O2)[C@H](O)C(C)O1 (stereo not given in full) | 14% |
| CN(C)c1ccc2cc(-c3ccccc3F)c(N)nc2c1 | 25.6% |
| Cc1ccc(NCCN(C)CC(C)O)c2c(=O)c3ccc(Cl)cc3sc12 (stereo not given) | -2.72% (active) |
| Cc1c(C(N)=O)sc2nc(SCC(=O)Nc3ccc(Cl)cc3)n(-c3ccccc3)c(=O)c12 | 106% |
| CCCCCCOc1ccc(/C=N/Nc2cc(C)nc3ccc(Br)cc23)cc1 | -78.6% (active) |
| Nc1ccc(-c2ccncc2)cc1NC(=O)N1CCCC1 | 94.2% |
| CNC(=O)c1cc(-n2ccc3cc(NC(=O)Nc4ccc(N5CCOCC5)c(C(F)(F)F)c4)ccc32)ccn1 | 95.2% |

| SMILES | growth |
| --- | --- |
| Cc1ccc(S(=O)(=O)N2CCc3ccc(O)c4c3C2Cc2cc(Cl)ccc2-4)cc1 (stereo not given) | 53.9% |
| COc1cccc(CC(C)=C(c2ccc(OCCN(C)C)cc2)c2ccc(OCCN(C)C)cc2)c1 | -61.5% (active) |
| C/C=C/[C@@H]1C=C[C@@H]2C[C@H](C)CC[C@H]2[C@]1(C)/C(O)=C1/C(=O)[C@H](CO)N(C)C1=O | 65.5% |
| CC(C)COC(=O)COC(=O)OCCOCCOC(=O)OCC(=O)OCC(C)C | 105% |
| Cc1ccc(Nc2ncnc3c2sc2ncccc23)cc1 | 93% |
| COc1cc(-c2cc(-c3ccc(C)cc3)nc3nc(N)[nH]c(=O)c23)ccc1Oc1ccnc2cc(Cl)ccc12 | 52.3% |
| CC(CN1CCN(CC(C)Nc2ccnc3cc(Cl)ccc23)CC1)Nc1ccnc2cc(Cl)ccc12 (stereo not given) | -62.8% (active) |
| COc1ccc2c(c1)c(-c1nonc1-c1cn(C)c3ccccc13)cn2C | 13.9% |
| COc1ccc(-c2nnc(SCC(=O)c3ccccc3)o2)cc1 | 91.5% |
| Nc1c(Br)cc2c(c1Br)Cc1cc([N+](=O)[O-])ccc1-2 | -54.8% (active) |
| CN(C)c1ccc(/C=C/C(=O)c2ccccc2)cc1 | 90.3% |
| COc1cc(-n2cc(-c3cc(O)c(C/C=C(\C)CCC=C(C)C)c(O)c3)nn2)cc2c1O[C@]1(C)CC[C@@H](O)C(C)(C)[C@H]1C2 | -14.6% (active) |
| CC[C@@H]1C(=O)N(C)c2cnc(Nc3ccc(C(=O)NC4CCC(N5CCN(CC6CC6)CC5)CC4)cc3OC)nc2N1C(C)C (stereo not given in full) | -54.1% (active) |
| O=c1cc(/C(=C2/C=CC=N2)c2ccc[nH]2)c2cc(Cl)ccc2o1 | 2.6% (active) |
| O=C(CCCCCCNC(=O)C(O)(O)C(F)(F)F)Nc1ccc(Br)cc1 | 8.56% (active) |
| COc1ccccc1OCC(=O)N1CCCCCC1 | 97.1% |
| CCN(CC)CC(=O)Nc1c(C)cccc1C | 101% |
| O=C(CN1C(=O)/C(=C\c2ccc(Cl)cc2)SC1=S)Nc1ncc(Cc2ccc(Cl)cc2)s1 | 108% |
| Cn1cc(-c2csc(-c3cn(CCN)c4ccc(F)cc34)n2)c2cccnc21 | 20.2% |
| COc1ccc(-c2cc(-c3cccnc3)nc3sc4c(=O)n(-c5ccc(C)cc5)nnc4c23)cc1OC | 88% |
